# Assay results from the supplement of paper PMC6897291.
# Where a name gives a salt, the structure may show the parent alone.
# How the values were obtained:
# RIVA [1] = assay: growth inhibition by drug alone (1 - RLU/untreated control) (fraction); higher = stronger inhibition; conditions: 177Lu-lilotomab satetraxetan 0 ug/ml
# In short: (§1)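 Growth inhibition was calculated from RealTime-Glo RLU against untreated no-drug wells. Values equal 1 − RLU/mean of 48 untreated no-drug wells per plate, read daily from day 3 after 1 h at 37°C. RIVA and U-2932 cells, with or without 18 h pretreatment by a radiolabelled anti-CD37 antibody conjugate (~600 MBq/mg; 0.5 µg/ml RIVA, 1 µg/ml U-2932), were washed and plated at 3,000 cells/well on compound-printed plates at 10/100 nM (RIVA) or 10/1,000 nM (U-2932).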
# U-2932 [2] = assay: growth inhibition by drug plus 177Lu-lilotomab satetraxetan (1 - RLU/untreated control) (fraction); higher = stronger inhibition; conditions: 177Lu-lilotomab satetraxetan 1 ug/ml
# In short: as §1
# RIVA [3] = assay: as above; conditions: 177Lu-lilotomab satetraxetan 0.5 ug/ml
# In short: as §1
# U-2932 [4] = assay: growth inhibition by drug alone (1 - RLU/untreated control) (fraction); higher = stronger inhibition; conditions: 177Lu-lilotomab satetraxetan 0 ug/ml
# In short: as §1
Structure (SMILES),"growth inhibition by drug alone (RIVA [1]; 10 nM, time (day): 3)","growth inhibition by drug alone (RIVA [1]; 10 nM, time (day): 4)","growth inhibition by drug alone (RIVA [1]; 10 nM, time (day): 5)","growth inhibition by drug alone (RIVA [1]; 10 nM, time (day): 6)","growth inhibition by drug alone (RIVA [1]; 100 nM, time (day): 3)","growth inhibition by drug alone (RIVA [1]; 100 nM, time (day): 4)","growth inhibition by drug alone (RIVA [1]; 100 nM, time (day): 5)","growth inhibition by drug alone (RIVA [1]; 100 nM, time (day): 6)","growth inhibition by drug plus 177Lu-lilotomab satetraxetan (U-2932 [2]; 10 nM, time (day): 3)","growth inhibition by drug plus 177Lu-lilotomab satetraxetan (U-2932 [2]; 10 nM, time (day): 4)","growth inhibition by drug plus 177Lu-lilotomab satetraxetan (U-2932 [2]; 10 nM, time (day): 5)","growth inhibition by drug plus 177Lu-lilotomab satetraxetan (U-2932 [2]; 10 nM, time (day): 6)","growth inhibition by drug plus 177Lu-lilotomab satetraxetan (U-2932 [2]; 1000 nM, time (day): 3)","growth inhibition by drug plus 177Lu-lilotomab satetraxetan (U-2932 [2]; 1000 nM, time (day): 4)","growth inhibition by drug plus 177Lu-lilotomab satetraxetan (U-2932 [2]; 1000 nM, time (day): 5)","growth inhibition by drug plus 177Lu-lilotomab satetraxetan (U-2932 [2]; 1000 nM, time (day): 6)","growth inhibition by drug plus 177Lu-lilotomab satetraxetan (RIVA [3]; 10 nM, time (day): 3)","growth inhibition by drug plus 177Lu-lilotomab satetraxetan (RIVA [3]; 10 nM, time (day): 4)","growth inhibition by drug plus 177Lu-lilotomab satetraxetan (RIVA [3]; 10 nM, time (day): 5)","growth inhibition by drug plus 177Lu-lilotomab satetraxetan (RIVA [3]; 10 nM, time (day): 6)","growth inhibition by drug plus 177Lu-lilotomab satetraxetan (RIVA [3]; 100 nM, time (day): 3)","growth inhibition by drug plus 177Lu-lilotomab satetraxetan (RIVA [3]; 100 nM, time (day): 4)","growth inhibition by drug plus 177Lu-lilotomab satetraxetan (RIVA [3]; 100 nM, time (day): 5)","growth inhibition by drug plus 177Lu-lilotomab satetraxetan (RIVA [3]; 100 nM, time (day): 6)","growth inhibition by drug alone (U-2932 [4]; 10 nM, time (day): 3)","growth inhibition by drug alone (U-2932 [4]; 10 nM, time (day): 4)","growth inhibition by drug alone (U-2932 [4]; 10 nM, time (day): 5)","growth inhibition by drug alone (U-2932 [4]; 10 nM, time (day): 6)","growth inhibition by drug alone (U-2932 [4]; 1000 nM, time (day): 3)","growth inhibition by drug alone (U-2932 [4]; 1000 nM, time (day): 4)","growth inhibition by drug alone (U-2932 [4]; 1000 nM, time (day): 5)","growth inhibition by drug alone (U-2932 [4]; 1000 nM, time (day): 6)"
CCOc1cc2ncc(C#N)c(Nc3ccc(F)c(Cl)c3)c2cc1NC(=O)/C=C/CN(C)C [Pelitinib (EKB-569)],-0.202,-0.214,-0.259,-0.439,-0.558,-0.51,-0.627,-0.809,-0.0948,-0.0187,-0.0319,-0.0653,0.276,0.3,0.292,0.357,0.334,0.432,0.448,0.476,0.182,0.368,0.372,0.405,–,–,–,–,–,–,–,–
CCCC(CCC)C(=O)O [Valproic acid sodium salt (Sodium valproate)],-0.0545,-0.0344,-0.0932,-0.3,0.0331,0.00236,-0.00506,-0.0995,0.0169,0.0448,0.0823,0.106,-0.06,0.0571,0.0167,0.0659,0.442,0.551,0.566,0.583,0.469,0.539,0.543,0.523,–,–,–,–,–,–,–,–
C=CCc1cccc(/C=N/NC(=O)CN2CCN(Cc3ccccc3)CC2)c1O,-0.0454,0.0184,-0.0886,-0.379,-0.195,-0.0942,-0.0824,-0.181,0.0573,0.108,0.173,0.215,0.15,0.163,0.17,0.249,0.608,0.648,0.666,0.668,0.392,0.492,0.488,0.509,–,–,–,–,–,–,–,–
C=CC[C@@H]1/C=C(\C)C[C@H](C)C[C@H](OC)[C@H]2O[C@@](O)(C(=O)C(=O)N3CCCC[C@H]3C(=O)O[C@H](/C(C)=C/[C@@H]3CC[C@@H](O)[C@H](OC)C3)[C@H](C)[C@@H](O)CC1=O)[C@H](C)C[C@@H]2OC [FK-506 (Tacrolimus)],–,–,–,–,–,–,–,–,0.323,0.406,0.478,0.594,0.206,0.367,0.459,0.574,0.801,0.806,0.834,0.875,0.87,0.859,0.89,0.913,–,–,–,–,–,–,–,–
C[C@H](NC(=O)Cc1cc(F)cc(F)c1)C(=O)N[C@@H]1C(=O)N(C)c2ccccc2-c2ccccc21,-0.258,-0.261,-0.314,-0.599,-0.307,-0.355,-0.331,-0.429,-0.062,-0.041,-0.0625,-0.0177,-0.026,0.0466,0.00781,-0.0375,0.291,0.422,0.458,0.48,0.298,0.4,0.412,0.389,–,–,–,–,–,–,–,–
Oc1ccc(Nc2nc(-c3ccc(Cl)cc3)cs2)cc1,-0.021,-0.0647,-0.176,-0.522,-0.28,-0.263,-0.403,-0.57,-0.0159,0.00418,0.0159,-0.00943,0.0757,0.243,0.237,0.277,0.383,0.501,0.516,0.539,0.158,0.298,0.304,0.293,–,–,–,–,–,–,–,–
COc1cc2nccc(Oc3ccc(NC(=O)NC4CC4)c(Cl)c3)c2cc1C(N)=O [E7080 (Lenvatinib)],-0.272,-0.277,-0.3,-0.325,-0.113,-0.192,-0.168,-0.219,-0.0798,-0.0346,0.0178,0.0795,-0.0775,0.00296,0.0372,0.201,0.331,0.478,0.485,0.496,0.364,0.44,0.454,0.461,–,–,–,–,–,–,–,–
C[N+](C)([O-])CCNc1ccc(NCC[N+](C)(C)[O-])c2c1C(=O)c1c(O)ccc(O)c1C2=O [Banoxantrone dihydrochloride],-0.171,-0.248,-0.397,-0.545,-0.338,-0.41,-0.557,-0.705,-0.00903,0.0168,0.0134,-0.00428,0.0744,0.142,0.219,0.381,0.391,0.472,0.484,0.498,0.446,0.551,0.571,0.588,–,–,–,–,–,–,–,–
CC(c1cc2ccccc2s1)N(O)C(N)=O (configuration not stated) [Zileuton],-0.0289,-0.0441,-0.104,-0.421,-0.161,-0.195,-0.186,-0.323,-0.00999,0.00112,0.025,0.0355,-0.0574,0.0263,-0.0233,0.0666,0.389,0.507,0.537,0.547,0.4,0.496,0.496,0.482,–,–,–,–,–,–,–,–
Nc1ncn([C@@H]2O[C@H](CO)[C@@H](O)[C@H]2O)c(=O)n1 [Azacitidine (Vidaza)],-0.294,-0.286,-0.358,-0.438,-0.343,-0.332,-0.3,-0.406,-0.107,-0.0484,0.0134,-0.00849,-0.0673,0.0405,0.146,0.324,–,–,–,–,–,–,–,–,-0.0982,-0.0929,-0.0726,-0.0507,-0.188,-0.0618,0.0181,0.17
